Bioassay records from PubChem BioAssay.
In the library only some 3.5% were active in any assay of this set; here they are far more common.
BoNT F protease: blocks Botulinum neurotoxin F light chain protease | AID 588497 | 0.22% of 360,000 active | Multiplex microsphere protease cleavage assay, flow cytometry | inhibition, % at 10 µM; in the data active = inhibition above about 35%, passing the limit was not always enough; inconclusive = no clear call, values can overlap the other calls; also: plate controls were buffer without enzyme for full effect and enzyme alone for no effect
BoNT A protease: BoNT A light chain protease inhibition | multiplex microsphere protease substrate cleavage, flow cytometry | inhibition, % at 10 µM | 0.17% of 360,000 active | AID 588499; also: plate controls were buffer without enzyme for full effect and enzyme alone for no effect
Autofluor counter: compound fluorescence in toxin protease inhibitor counterscreen; compound autofluorescence counterscreen, microsphere flow cytometry; stronger effect = higher value; fluorescence intensity (test concentration not listed); 3.1% of 360,000 active; AID 624483; in the data active = fluorescence intensity above about 16000; inconclusive = no clear call, values can overlap the other calls
Anthrax LF prot: blocks Bacillus anthracis lethal factor protease; inhibition, % at 10 µM; 0.12% of 360,000 active; multiplex microsphere protease cleavage assay, LF; P15917; also: plate controls were buffer without enzyme for full effect and enzyme alone for no effect
Numbers without * were called inactive; ? = inconclusive. Rule as the data show it, unless noted: active = inhibition above about 30%; inconclusive = no clear call, values can overlap the other calls; inactive = below that.

SMILES | BoNT F protease | BoNT A protease | Autofluor counter | Anthrax LF prot
CCN1C(=O)c2ccccc2Sc2ccc(C(=O)N3CCC4(CC3)OCCO4)cc21 | 6.2 | 0.9 | 7469 | 4.2
CCCCCCCCOC(=O)CCn1[nH]c(=O)c2ccccc2c1=O | 4.0 | -0.3 | 2753 | -1.8
COc1ccccc1N1CC(C(=O)OCC(=O)Nc2c(C)cccc2C)CC1=O (stereo not drawn) | -4.9 | -0.4 | 3206 | -2.0
S=c1nc(-c2ccccc2)[nH]n1-c1ccccc1 | -5.8 | -5.2 | 25268* | -3.4
Cc1cc(C)nc(SCc2cnc(C)nc2N)n1 | -4.9 | -0.6 | 2426 | -2.5
COc1ccc(-n2c(C)nn(C)c2=O)cc1 | 2.2 | 0.9 | 15801 | -1.0
CC(C)CNC(=S)NNC(=O)c1ccco1 | 1.1 | 0.6 | 22008* | -0.9
Cc1ccccc1-c1ccc(=O)n(CC(=O)Nc2ccc(N3CCOCC3)cc2)n1 | -0.6 | ? | 20524* | -1.9
CN(C)S(=O)(=O)N1CCN(C(=O)c2ccccc2)CC1 | -4.9 | 1.9 | 4505 | 6.3
Cc1cc(Cl)ccc1OCC(=O)OCC(=O)Nc1ccc(Cl)cn1 | -2.1 | -0.2 | 2962 | -7.7
Cc1ccc(-c2ccc(S(=O)(=O)N3CCCC3)cc2)cc1 | 2.8 | -0.1 | 4074 | -1.6
Cc1cccc(C)c1NC(=O)N1CCC(c2nc3ccccc3o2)CC1 | -0.2 | ? | 23165* | 0.7
COc1ccc(-n2c(/C=C(\C)O)nc(=O)c3c(C)cc(C)nc32)cc1 | 0.9 | 0.7 | 22184* | 1.4
CCCCNC(=S)NNC(=O)c1sccc1C | -1.0 | -0.1 | 16469* | -1.6
Cc1[nH]c2ccccc2c1/C=C(\C#N)C(=O)NCc1ccccc1 | -25.0 | 52.8* | 11132 | 7.4
CCc1ccc(NC(=S)N(CCC(C)C)C2CCN(C(C)=O)CC2)cc1 | 0.1 | -1.8 | 3507 | -2.3
CCOC(=O)c1ccc(NC(=O)C23CCC(C)(C(=O)O2)C3(C)C)cc1 (stereo not drawn) | 0.3 | 0.2 | 16270* | -2.1
C=CCn1c(SCc2csc(C)n2)nc2sc3c(c2c1=O)CCCC3 | -15.1 | -0.7 | 4287 | -0.4
COc1ccc2nc(C)cc(Nc3ccc(C)cc3)c2c1 | ? | -1.9 | 3745 | 7.7
CCN(CC)c1ccc(NC(=O)c2ccc3c(c2)OCO3)cc1 | -8.4 | -6.8 | 3662 | 4.2
CN(C(=O)COC(=O)c1ccc(Cl)c(S(=O)(=O)NCc2ccccc2)c1)C1CCS(=O)(=O)C1 (stereo not drawn) | 3.8 | -1.7 | ? | -0.6
C1CCC(n2nnnc2CN2CCCC2)CC1 | -2.7 | -1.0 | 23839* | -0.5
COC(=O)C1CCN(C(=O)c2ccc(SC)cc2OC)CC1 | -3.2 | ? | 20634* | -0.3
CCOC(=O)Cc1c(C)nc2c(C#N)c[nH]n2c1=O | -1.5 | -1.0 | 23050* | 2.7
Cc1cccc(C(=O)N/N=C/c2ccncc2)c1 | -3.4 | -1.5 | 16845* | -2.0
SMILES | BoNT F protease | BoNT A protease | Autofluor counter | Anthrax LF prot
CC(C)(C)C(=O)Nc1ccccc1C(=O)Nc1cc(Cl)ccc1Cl | -1.4 | -1.0 | 23417* | -1.3
CN(CCc1ccccn1)Cc1ccc(Cl)c(Cl)c1 | ? | -4.4 | 4055 | 7.1
COCCOc1cc2ncnc(N3CCC(C(=O)O)CC3)c2cc1OCCOC | ? | ? | 4238 | 8.2
COc1ccccc1N1CCN(Cc2cccc(OC)c2O)CC1 | 7.8 | 7.1 | 21009* | -6.4
CNC(=S)NNC(=O)c1sccc1C | 1.3 | 0.7 | 2048 | -0.4
COc1ccc(NCc2nnc(SCC(=O)Nc3cc(C)cc(C)c3)o2)cc1 | -1.5 | ? | 21267* | -3.4
CC1Oc2ccccc2N(CC(=O)NCCc2ccccc2)C1=O (stereo not drawn) | -11.3 | -11.3 | 26874* | 0.8
OCC1(O)OC[C@@H](O)[C@H]1O (stereo partly drawn) | -3.7 | 0.3 | 5713 | 5.1
CC1(C)NC(=O)N(CC(O)CN2CCCCC2)C1=O (stereo not drawn) | 1.3 | ? | 19639* | 1.0
Cc1nc(Sc2ccccc2)c(C#N)c(C)c1[N+](=O)[O-] | ? | -0.2 | 3839 | 29.9*
COc1cccc(C(c2c(O)nc(SC)n(C)c2=O)c2c(O)nc(SC)n(C)c2=O)c1 | 4.3 | 2.2 | 21226* | -4.0
Cc1ccccc1OCC(=O)NC(=S)Nc1ccccc1N1CCN(S(C)(=O)=O)CC1 | -5.7 | 1.4 | 5570 | -1.6
O=[N+]([O-])c1cc(S(=O)(=O)N2CCCC2)ccc1SCCO | -2.8 | 0.4 | 3237 | -2.7
O=C(CN1CC(c2ccccc2)CC1=O)OCc1cccc(Br)c1 (stereo not drawn) | 16.0 | ? | ? | -25.7
CCOC(=O)c1cc2c(c(-c3cccc(C#Cc4ccc(OC)c(OC)c4)c3)n1)[C@@H](CCO)N(S(=O)C(C)(C)C)C2 (stereo partly drawn) | -12.4 | -0.8 | 6114 | -4.8
C=CCn1c(C)csc1=Nc1ccccc1C | -7.7 | -0.9 | 4121 | -7.0
CN1C(=O)N(C)C(=O)C2(Cc3ccccc3N3CCCC32)C1=O (stereo not drawn) | ? | -2.4 | ? | -17.5
CC1Oc2ccccc2N(Cc2ccccc2Cl)C1=O (stereo not drawn) | -1.9 | -0.6 | 23481* | -2.2
Cc1cc(C)c(NC(=O)CSc2nc3c(c(=O)n2C)SC(C)C3)c(C)c1 (stereo not drawn) | -5.5 | 0.0 | 5054 | -8.6
COC(=O)c1ccccc1N=Nc1c(C)noc1C | ? | 3.4 | 3984 | 33.6*
O=C(NNC(=S)Nc1ccccc1)c1ccco1 | -1.7 | ? | 22369* | -2.7
O=C(c1ccco1)N1CCCN(C(=O)c2ccco2)CC1 | 0.9 | -0.9 | 23373* | 0.3
Cc1ccc(NC(=O)NCCCN2CCCC2=O)cc1C | 3.2 | -2.2 | 4794 | -6.0
COc1ccc(C)cc1S(=O)(=O)N1CC(C)OC(C)C1 (stereo not drawn) | 1.6 | 0.0 | 2456 | 0.2
COc1cccc(NC(=O)Cc2nnc(SCC(=O)NC(C)c3ccccc3)n2C)c1 (stereo not drawn) | -9.7 | ? | 21780* | -4.2
COc1ccccc1N1CCN(C(=O)CCC(=O)Nc2nnc(C(C)C)s2)CC1 | 2.4 | 0.1 | 5924 | -0.7
C=C(C)C(C)(C#CCN1CCCC1)OC(C)=O (stereo not drawn) | 1.7 | 2.5 | 18876* | 0.6
O=C(c1ccc(=O)oc1)N1CCN(C(c2ccccc2)c2ccccc2)CC1 | -4.2 | ? | 23517* | -3.0
Cc1ccc(Cn2c(=S)[nH]c3ccc(N4CCOCC4)cc3c2=O)o1 | -5.7 | 0.0 | 5817 | -0.3
